Measurements from PubChem BioAssay.
For some of these results: Measured potencies and affinities stand elsewhere. Calls of active or inactive are those of the source.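 The calls were made as follows, unless noted: active = calcium signal cut by more than 3 SD below the full-agonist control yet still positive, in both repeats and the earlier primary screen; inactive = the rest.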

Columns and labels:
[1] = test system: TRPC4 beta (transient receptor potential cation channel C4), mouse; assay: activators of mouse TRPC4 channel, confirmation, cell-based, Fluo4 calcium, HEK293 TRPC4beta/mu-opioid, duplicates, 10 µM (AID 2426;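 active = fluorescence ratio normalized to control raised more than 50% in primary screen plus both repeat runs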;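 as to activation: percent rise of integrated ratio over buffer wells lacking compound which define 0%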); settings: Fluo4 calcium fluorescence, at 10 µM; stronger effect = higher value
[2] = test system: transient receptor potential cation channel C4 beta (TRPC4), mouse; assay: activators of mouse TRPC4 channel, confirmation, cell-based, second round, Fluo4, HEK293 TRPC4beta/mu-opioid, 1 µM (AID 2461;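 active = primary screen active and over 50% activation in each of two duplicate runs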;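 as to activation: 0% = wells without test compound as baseline of integrated fluorescence ratio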); settings: Fluo4 calcium fluorescence, at 1 µM; stronger effect = higher value
[3] = test system: TRPC4 (transient receptor potential cation channel C4 beta), mouse; assay: positive allosteric modulators of mouse TRPC4, confirmation, cell-based, second round, Fluo-4, HEK293 TRPC4beta/mu-opioid, 1 µM (AID 2554;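 active = primary screen hit whose fluorescence ratio, in both repeats, exceeds the weak agonist control mean by 3 SD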); settings: DAMGO EC20, Fluo-4 calcium flux, at 1 µM; stronger effect = higher value
[4] = test system: TRPC4 beta (transient receptor potential cation channel C4), mouse; assay: positive allosteric modulators of mouse TRPC4, confirmation, cell-based, Fluo-4, HEK293 TRPC4beta/mu-opioid (AID 2555;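 active = primary screen hit whose calcium fluorescence ratio, in both repeats, exceeds the weak agonist control mean by 3 SD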); settings: DAMGO EC20, Fluo-4 calcium flux, at 10 µM; stronger effect = higher value
[5] = biological target: Short transient receptor potential channel 4 (Mus musculus) (UniProt Q9QUQ5); assay: inhibitors of mouse TRPC4 channel, confirmation, cell-based, Fluo4, HEK293 TRPC4beta/mu-opioid (AID 2636); settings: DAMGO, Fluo4 calcium flux, at 10 µM; stronger effect = higher value
Chain of Short transient receptor potential channel 4 (Mus musculus) (Q9QUQ5 whole entry, looked up): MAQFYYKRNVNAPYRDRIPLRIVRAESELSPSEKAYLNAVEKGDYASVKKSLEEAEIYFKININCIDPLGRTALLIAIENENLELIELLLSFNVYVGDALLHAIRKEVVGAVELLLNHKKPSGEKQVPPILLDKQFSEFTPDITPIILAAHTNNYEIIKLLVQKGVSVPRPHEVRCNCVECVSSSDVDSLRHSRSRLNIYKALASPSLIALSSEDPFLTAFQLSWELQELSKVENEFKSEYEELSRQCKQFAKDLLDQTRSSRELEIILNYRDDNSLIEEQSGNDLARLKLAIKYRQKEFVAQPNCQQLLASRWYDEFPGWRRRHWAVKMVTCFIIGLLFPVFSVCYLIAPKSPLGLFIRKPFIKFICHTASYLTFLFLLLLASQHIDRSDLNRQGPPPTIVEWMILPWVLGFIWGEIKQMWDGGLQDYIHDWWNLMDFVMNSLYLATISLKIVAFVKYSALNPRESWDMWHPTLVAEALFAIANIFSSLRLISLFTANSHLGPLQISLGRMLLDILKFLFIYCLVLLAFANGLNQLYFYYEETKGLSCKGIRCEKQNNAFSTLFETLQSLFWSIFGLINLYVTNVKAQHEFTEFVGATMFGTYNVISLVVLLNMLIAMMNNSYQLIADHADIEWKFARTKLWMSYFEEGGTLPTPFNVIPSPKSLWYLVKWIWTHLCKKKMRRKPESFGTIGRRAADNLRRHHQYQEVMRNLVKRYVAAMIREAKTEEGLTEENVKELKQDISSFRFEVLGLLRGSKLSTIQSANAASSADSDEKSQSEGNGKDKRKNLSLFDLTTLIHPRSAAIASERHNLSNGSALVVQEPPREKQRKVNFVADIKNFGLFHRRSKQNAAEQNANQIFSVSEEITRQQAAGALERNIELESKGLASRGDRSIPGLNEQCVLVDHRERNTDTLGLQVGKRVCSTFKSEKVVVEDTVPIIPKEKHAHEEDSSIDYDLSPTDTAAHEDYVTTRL

[6] = biological target: Short transient receptor potential channel 4 (Mus musculus) (UniProt Q9QUQ5); assay: inhibitors of mouse TRPC4 channel, confirmation, cell-based, second round, Fluo4, HEK293 TRPC4beta/mu-opioid, 1 µM (AID 2637;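 active = calcium signal ratio cut to more than 3 SD under the fully stimulated control mean yet still positive, in both repeats and the primary screen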); settings: Fluo4 calcium flux, DAMGO, at 1 µM; stronger effect = higher value
[7] = biological target: Short transient receptor potential channel 4 (Mus musculus) (UniProt Q9QUQ5); assay: TRPC4 positive allosteric modulators, dose response, cell-based, HEK293 TRPC4/mu-opioid, Fluo-4 calcium, EC20 DAMGO (AID 434941;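 active = earlier screen potentiator hit that boosts the TRPC4 ion channel at some dose, with a dose response; inactive = no potentiation, no dose response, or not a prior hit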;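 also: calcium entry triggered by an EC20 dose of DAMGO at the co-expressed mu-opioid receptor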)
[8] = biological target: Short transient receptor potential channel 4 (Mus musculus) (UniProt Q9QUQ5); assay: mouse TRPC4 channel inhibitors, dose response, cell-based, HEK293 TRPC4/mu-opioid, Fluo-4 calcium (AID 434942;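 active = primary screen inhibitor hit that blocks the TRPC4 channel at some tested dose, yielding a dose curve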)
[9] = biological target: Short transient receptor potential channel 6 (Mus musculus) (UniProt Q61143); assay: inhibition of mouse TRPC6 channel, confirmation, selectivity assay for TRPC4 inhibitor project, cell-based, HEK293, membrane potential dye, duplicate (AID 434948;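 active = active in primary screen and both duplicates, each dropping signal beyond three positive-control SD with fluorescence still positive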); settings: HEK293 TRPC6, membrane potential dye fluorescence, at 10 µM, stimulated with maximal-effect acetylcholine; stronger effect = higher value
Chain of Short transient receptor potential channel 6 (Mus musculus) (Q61143 whole entry, looked up): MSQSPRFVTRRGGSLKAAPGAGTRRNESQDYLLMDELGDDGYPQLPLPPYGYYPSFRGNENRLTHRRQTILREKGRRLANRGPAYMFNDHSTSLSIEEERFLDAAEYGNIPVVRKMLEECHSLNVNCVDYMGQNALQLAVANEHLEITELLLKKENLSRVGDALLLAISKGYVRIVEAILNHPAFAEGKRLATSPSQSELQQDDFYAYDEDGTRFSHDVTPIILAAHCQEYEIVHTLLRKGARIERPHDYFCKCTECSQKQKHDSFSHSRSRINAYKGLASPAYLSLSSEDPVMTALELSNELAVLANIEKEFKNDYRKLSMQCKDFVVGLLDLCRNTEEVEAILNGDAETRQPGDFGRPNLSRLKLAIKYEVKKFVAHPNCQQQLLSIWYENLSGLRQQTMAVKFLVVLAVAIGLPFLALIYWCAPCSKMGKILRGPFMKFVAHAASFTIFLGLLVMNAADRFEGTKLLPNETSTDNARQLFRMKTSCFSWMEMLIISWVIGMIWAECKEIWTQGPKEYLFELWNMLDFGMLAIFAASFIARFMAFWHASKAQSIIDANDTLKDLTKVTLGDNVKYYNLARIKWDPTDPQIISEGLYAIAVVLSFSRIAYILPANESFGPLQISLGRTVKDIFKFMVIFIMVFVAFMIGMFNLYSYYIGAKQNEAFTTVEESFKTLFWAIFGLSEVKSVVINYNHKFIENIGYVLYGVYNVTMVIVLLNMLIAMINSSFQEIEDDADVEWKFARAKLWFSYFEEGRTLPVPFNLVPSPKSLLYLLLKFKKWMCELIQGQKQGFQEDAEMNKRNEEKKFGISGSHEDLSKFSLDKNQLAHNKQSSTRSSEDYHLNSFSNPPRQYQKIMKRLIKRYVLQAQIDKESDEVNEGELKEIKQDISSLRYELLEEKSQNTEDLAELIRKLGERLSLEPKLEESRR

[10] = biological target: Short transient receptor potential channel 6 (Mus musculus) (UniProt Q61143); assay: activation of mouse TRPC6 channel, confirmation, selectivity assay for TRPC4 activator project, cell-based, HEK293, membrane potential dye, duplicate (AID 434950;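 active = membrane potential signal rise above negative control mean plus 3 SD in both duplicates, also active in the earlier TRPC4 screen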;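 as to activation: 0% = buffer only wells and 100% = acetylcholine maximal-effect wells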); settings: HEK293 TRPC6, membrane potential fluorescence, at 10 µM; stronger effect = higher value
[11] = biological target: Short transient receptor potential channel 6 (Mus musculus) (UniProt Q61143); assay: TRPC6 potentiation by TRPC4 potentiator hits, confirmation, selectivity assay for TRPC4 potentiator project, HEK293 cells, membrane potential dye, duplicate (AID 434952;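 active = compound raising the membrane signal above positive-control mean plus 3 SD in both repeats, and a primary screen hit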); settings: HEK293 TRPC6, membrane potential dye fluorescence, at 10 µM, maximal acetylcholine added after compound; stronger effect = higher value
[12] = biological target: Short transient receptor potential channel 4 (Mus musculus) (UniProt Q9QUQ5); assay: calcium flux activators in TRPC4/5HT1a cells, counter-screen for TRPC4 activator project, cell-based, second counter screen, HEK293 TRPC4/5HT1a, Fluo-4 (AID 434977;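 active = calcium signal rise above buffer-control mean plus 5 SD in both duplicates, and also a hit in the primary screen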;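 as to activation: plate controls were assay buffer for no effect and maximal serotonin response for full effect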); settings: Fluo-4 calcium flux, at 10 µM; stronger effect = higher value
[13] = calcium flux inhibitors in TRPC4/5HT1a cells, confirmation, counter-screen for TRPC4 inhibitor project, cell-based, second counter screen, HEK293 TRPC4/5HT1a, Fluo-4 (AID 434978;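 active = primary screen active whose calcium signal fell more than 3 SD beyond the full-serotonin control mean in both duplicate plates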;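 also: serotonin given first at submaximal then at maximal dose after compound preincubation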); settings: Fluo-4 calcium flux, at 10 µM, serotonin added to trigger calcium flux; stronger effect = higher value
[14] = test system: TRPC4 (mouse), co-expressed with 5HT1a in HEK293; assay: calcium flux potentiators in TRPC4/5HT1a cells, confirmation, counter-screen for TRPC4 potentiator project, cell-based, second counter screen, HEK293 TRPC4/5HT1a, Fluo-4 (AID 434979;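 active = signal rise over 3 SD above mean of control wells given weak agonist, in both repeats and first screen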); settings: Fluo-4 calcium flux, at 10 µM, serotonin added at its EC20 dose; stronger effect = higher value
[15] = calcium flux activation in mu-opioid HEK293 cells, confirmation, counter-screen for TRPC4 activator project, cell-based, HEK293 mu-opioid receptor line (AID 449723;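 active = hit in primary screen, with calcium signal over 5 SD above buffer well mean in both duplicates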;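 also: counter screen cells carry the mu-opioid receptor alone and lack TRPC4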); settings: Fluo-4 calcium fluorescence, at 10 µM; stronger effect = higher value
[16] = calcium flux enhancement in mu-opioid HEK293 cells, confirmation, counter-screen for TRPC4 allosteric potentiator project, cell-based, HEK293 mu-opioid receptor line (AID 449724;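 active = calcium signal rise more than 3 SD above the low-dose agonist control mean, in both duplicate plates and the primary screen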); settings: Fluo-4 calcium flux, at 10 µM, compound added before EC20 DAMGO stimulus; stronger effect = higher value

CN(C)C(CNC(=S)Nc1cccc(Cl)c1)c1ccccc1 (configuration not stated)
activation [1]: 255% (active)
activation [2]: 127% (active)
outcome [3]: inactive
outcome [4]: inactive
outcome [5]: inactive
outcome [6]: inactive
outcome [7]: inactive
outcome [8]: inactive
outcome [9]: inactive
outcome [10]: inactive
outcome [11]: inactive
outcome [12]: inactive
outcome [13]: inactive
outcome [14]: inactive
outcome [15]: inactive
outcome [16]: inactive

COc1ccc(C(CCNCc2ccc(N(C)C)cc2)c2ccccc2OC)cc1 (configuration not stated)
activation [1]: 133% (active)
outcome [2]: inactive
outcome [3]: inactive
outcome [4]: inactive
outcome [5]: inactive
outcome [6]: inactive
outcome [7]: inactive
outcome [8]: inactive
outcome [9]: inactive
outcome [10]: inactive
outcome [11]: inactive
activation [12]: 8.8% (active)
outcome [13]: inactive
outcome [14]: inactive
outcome [15]: inactive
outcome [16]: inactive

CC(c1cccnc1)N(CCN(C)C)C(=O)Nc1ccc(Cl)c(Cl)c1 (configuration not stated)
outcome [1]: inactive
outcome [2]: inactive
outcome [3]: inactive
outcome [4]: inactive
outcome [5]: inactive
outcome [6]: inactive
outcome [7]: inactive
outcome [8]: inactive
outcome [9]: inactive
activation [10]: 34% (active)
outcome [11]: inactive
outcome [12]: inactive
outcome [13]: inactive
outcome [14]: inactive
outcome [15]: inactive
outcome [16]: inactive

COC(=O)c1ccc(N2CCN(C)CC2)c(NC(=O)COc2ccccc2)c1
activation [1]: 86% (active)
outcome [2]: inactive
outcome [3]: inactive
outcome [4]: inactive
outcome [5]: inactive
outcome [6]: inactive
outcome [7]: inactive
outcome [8]: inactive
outcome [9]: inactive
outcome [10]: inactive
outcome [11]: inactive
activation [12]: 12.3% (active)
outcome [13]: inactive
outcome [14]: inactive
outcome [15]: inactive
outcome [16]: inactive

CCN(c1ccccc1)S(=O)(=O)c1ccc(C(=O)N(CCCN(C)C)c2nc3cc4c(cc3s2)OCO4)cc1
activation [1]: 99% (active)
outcome [2]: inactive
outcome [3]: inactive
outcome [4]: inactive
outcome [5]: inactive
outcome [6]: inactive
outcome [7]: inactive
outcome [8]: inactive
outcome [9]: inactive
outcome [10]: inactive
outcome [11]: inactive
outcome [12]: inactive
outcome [13]: inactive
outcome [14]: inactive
outcome [15]: inactive
outcome [16]: inactive

Cn1c(-c2cccc3ccccc23)n[nH]c1=S
activation [1]: 117% (active)
activation [2]: 97% (active)
outcome [3]: inactive
outcome [4]: inactive
outcome [5]: inactive
outcome [6]: inactive
outcome [7]: inactive
outcome [8]: inactive
outcome [9]: inactive
outcome [10]: inactive
outcome [11]: inactive
activation [12]: 30.5% (active)
outcome [13]: inactive
outcome [14]: inactive
outcome [15]: inactive
outcome [16]: inactive

Clc1ccc(OCCNCCc2ccccc2)cc1
outcome [1]: inactive
outcome [2]: inactive
outcome [3]: inactive
outcome [4]: inactive
outcome [5]: inactive
outcome [6]: inactive
outcome [7]: inactive
outcome [8]: inactive
outcome [9]: inactive
activation [10]: 53% (active)
outcome [11]: inactive
activation [12]: 24.4% (active)
outcome [13]: inactive
outcome [14]: inactive
outcome [15]: inactive
outcome [16]: inactive
